# Assay outcomes (PubChem BioAssay)
# Most compounds without a hit are left out; they make up all but 2.3% or so of the library.
# MCL1-BIM inh – inhibitors of human MCL1 binding to BIM-BH3 peptide. Q07820. GST-MCL1 / FITC-Bim-BH3 fluorescence polarization. inhibition, % at 10.9 µM. actives 0.68% (n = 320,000). AID 2057;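 active = inhibition above the mean inhibition of all tested compounds plus 3 SD, set per campaign, cut at about 40% in these data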;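 also: 0% = DMSO wells and 100% = unlabeled Bim-BH3 peptide control; higher means more loss of mP so more displacement of Bim peptide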
# Target sequence (Q07820 whole entry, looked up): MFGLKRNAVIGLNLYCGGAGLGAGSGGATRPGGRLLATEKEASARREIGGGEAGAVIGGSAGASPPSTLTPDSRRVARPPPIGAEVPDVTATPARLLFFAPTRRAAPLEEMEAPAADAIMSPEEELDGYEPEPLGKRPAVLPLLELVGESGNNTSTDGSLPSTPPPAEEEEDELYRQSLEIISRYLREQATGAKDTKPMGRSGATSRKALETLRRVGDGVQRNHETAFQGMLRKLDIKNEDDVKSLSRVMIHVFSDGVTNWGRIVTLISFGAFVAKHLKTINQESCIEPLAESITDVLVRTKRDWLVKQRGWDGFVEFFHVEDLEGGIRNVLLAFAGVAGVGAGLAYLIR
# Mcl1-Noxa inh – Mcl-1/Noxa interaction inhibition; TR-FRET Mcl-1/Noxa peptide binding, 2 h; AID 1022; Q07820; actives 1.5% (n = 220,000); inhibition, % at 21.7 µM;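 active = compounds that cut the protein-peptide binding signal by more than 50% relative to plate controls in a single-dose test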;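 also: His-tagged Mcl-1 with rhodamine Noxa BH3 peptide and terbium anti-His antibody; 0% = Mcl-1 plus Noxa peptide wells and 100% = peptide-only wells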
# GLD-1 RNA inh – GLD-1-TGE RNA interaction inhibition (C. elegans); Q17339; purified GLD-1 + fluorescein TGE RNA, fluorescence polarization; inhibition, % at 5.96 µM; actives 0.44% (n = 320,000); AID 2280;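 active = percent inhibition above a per-plate cutoff, the plate mean of test compounds plus 3 SD, cut at about 30% in these data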;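 also: 0% = DMSO wells with GLD-1 and probe and 100% = wells lacking GLD-1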
# Bcl-xL primary – inhibitors of human Bcl-xL. Q07817. GST-Bcl-xL / FITC-Bim BH3 peptide fluorescence polarization. inhibition, % at 10.9 µM. actives 0.7% (n = 320,000). AID 2129;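 active = inhibition above the mean of all tested compounds plus 3 SD, cutoff set per campaign, cut at about 30% in these data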;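 also: 0% = DMSO wells and 100% = unlabeled Bim-BH3 peptide competitor; inhibitors lower millipolarization by displacing the labeled peptide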
# Target sequence (Q07817 whole entry, looked up): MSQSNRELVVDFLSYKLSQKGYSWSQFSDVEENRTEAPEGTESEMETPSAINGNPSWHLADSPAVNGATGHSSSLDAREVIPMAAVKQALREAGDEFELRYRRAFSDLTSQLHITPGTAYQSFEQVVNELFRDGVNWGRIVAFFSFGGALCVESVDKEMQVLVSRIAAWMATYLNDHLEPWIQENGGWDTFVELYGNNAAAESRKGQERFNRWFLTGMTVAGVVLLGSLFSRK
# Bim-Mcl-1 – human Bim-Mcl-1 interaction inhibition | Bead-based flow cytometry, Bim peptide-Mcl-1 binding | inhibition, % at 10 µM | actives 0.1% (n = 190,000) | AID 1009; in the data active = inhibition above about 40%;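 also: 0% = no compound tracer wells and 100% = peptide blocker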
# Mcl1-Bid inh – Mcl-1/Bid interaction inhibition. Q07820. TR-FRET Mcl-1/Bid-Dy647 peptide binding, 1536-well. inhibition, % at 21.7 µM. actives 0.97% (n = 220,000);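 active = compounds that cut the binding signal by more than half at the single screening dose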;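 also: His-tagged Mcl-1 with europium anti-His antibody binding Bid BH3 peptide; 0% = Mcl-1 plus peptide wells and 100% = peptide-only wells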
# An asterisk follows results filed as active; . = no result given.
SMILES,MCL1-BIM inh,Mcl1-Noxa inh,GLD-1 RNA inh,Bcl-xL primary,Bim-Mcl-1,Mcl1-Bid inh
COc1ccc(OC)c(-n2c(N)c(C(=O)NCC3CCCO3)c3nc4ccccc4nc32)c1 (stereo unspecified),.,15,.,.,0,93*
Cn1cc(/C=C/c2cc[n+](C)cc2)c2cc(Cl)ccc21,-15,.,52*,15,.,.
COCCCNS(=O)(=O)c1ccc2c(c1)CCN2C(C)=O,-3,-2,-2,3,-1,-17
CSc1nc2ccc3nc(NC(=O)c4ccc(Cl)s4)sc3c2s1,-1,52*,4,1,1,66*
CC1(OC(=O)c2ccco2)C(=O)C=C2C=C(c3ccsc3)OC=C2C1=O (stereo unspecified),31,.,24,14,.,.
Cc1c2c(nc3c(C(=O)NC4CC4)cnn13)CCCC2,6,0,4,5,-3,-20
CN1CCN(C(=O)/C(=C/c2ccco2)NC(=O)c2ccccc2)CC1,0,.,11,2,.,.
CCC(NC(=O)CNC(=O)CNC(=O)c1ccc(Cl)cc1Cl)c1ccc(C)cc1 (stereo unspecified),-1,.,1,1,.,.
O=C(Nc1nccs1)[C@@H]1CCCN1C(=O)c1cccs1,-10,-3,-8,-3,3,-11
O=[N+]([O-])c1cccc(COc2ncnc3cc([N+](=O)[O-])ccc23)c1,-1,53*,-1,-2,.,-50
Cc1ccc(C)c(NC(=O)Cn2nc(-c3ccccc3)nc2-c2ccccc2)c1,7,-13,0,6,2,56*
CC(C)C1S/C(=N/N=C/c2cccs2)NC1=O (stereo unspecified),5,-1,-1,6,3,-18
S=c1nc(-c2cccc(Cl)c2)[nH][nH]1,9,35,2,7,-5,-28
O=C(CS(=O)(=O)c1ccccc1)c1ccc2c(c1)OCCO2,6,10,4,-1,-1,9
CC(N=Cc1cc([N+](=O)[O-])ccc1O)c1ccccc1 (stereo unspecified),17,12,-2,6,0,6
COc1ccc(NS(=O)(=O)c2c(C)n(C)c(=O)n(C)c2=O)cc1,1,.,0,0,.,.
NC(=O)CSc1ccc(S(=O)(=O)N2CCOCC2)cn1,43*,.,20,38*,.,.
O=C(NC(=S)Nc1cccc([N+](=O)[O-])c1)C1CCCCC1,8,.,-28,4,.,.
C=CCN1C(=O)/C(=C/c2ccc(O)cc2)S/C1=N/c1nccs1,-33,14,-104,-9,-1,-60
CCCCC1=CC2=C(c3ccco3)C(=O)C(C)(OC(=O)c3ccc(OC)cc3)C(=O)C2=CN1CC(C)C (stereo unspecified),13,-31,15,19,.,-91
COc1ccc(Cl)cc1S(=O)(=O)N1CCCC(C(=O)NCC(N)=O)C1 (stereo unspecified),7,.,8,3,.,.
CC(N=C1NS(=O)(=O)c2ccccc21)C(=O)NCc1ccc2c(c1)OCO2 (stereo unspecified),4,13,-1,3,0,-29
CN(NC(=O)COc1ccccc1)c1ccccc1,1,-16,6,3,-8,94*
Cc1c(C(=O)C(=O)N2CCN(Cc3ccc4c(c3)OCO4)CC2)c2ccccc2n1C,5,.,6,2,.,.
O=C(Nc1ccc(Cl)c(Cl)c1)c1ccc(Cl)c(Cl)c1,2,9,2,5,.,-24
SMILES,MCL1-BIM inh,Mcl1-Noxa inh,GLD-1 RNA inh,Bcl-xL primary,Bim-Mcl-1,Mcl1-Bid inh
Cc1nn(Cc2ccccc2)c(C)c1NC(=O)CSc1nc2c(c(C(F)(F)F)n1)CCc1ccccc1-2,-8,-15,6,2,3,64*
O=C(O)/C=C/C(=O)NCc1ccccc1,2,16,0,5,-1,-7
Cc1csc(SCC(=O)N(C)c2c(N)n(Cc3ccccc3)c(=O)[nH]c2=O)n1,2,15,9,-2,-2,-18
CCCCCC(=O)Nc1ccccc1N1CCOCC1,2,-13,4,5,-4,-9
CC(=O)Sc1nc(-c2ccccc2)[nH]c1S(=O)(=O)c1ccc(C)cc1,-12,70*,4,-2,-2,-53
COc1cc(NC(=O)COc2ccccc2)c(OC)cc1NC(C)=O,2,11,4,11,0,95*
CN(c1cccc(NC(=O)c2ccccc2N(C)S(C)(=O)=O)c1)S(C)(=O)=O,0,16,5,-3,-7,68*
Nc1cc(OCC(F)(F)F)cc([N+](=O)[O-])c1,-1,0,-3,6,-2,-36
Cn1cc(/C=C/c2cc[n+](C)cc2)c2cc(F)ccc21,3,.,77*,28,.,.
C=CCn1c(SCC(=O)Nc2sccc2C(N)=O)nc2sc(C)c(C)c2c1=O,3,3,-4,-2,-3,52*
CC1(C)Oc2ccc3ccc(=O)oc3c2C[C@H]1O,4,-8,3,4,.,83*
COc1ccc(-c2nn(C)c(=O)c3ccccc23)cc1CNC(=O)NC1CCCCC1,-15,-19,5,-3,1,62*
Cc1cc(NC(=O)CSc2nnc3c(C)cc4ccccc4n23)no1,-4,2,7,2,0,-21
COCCNC(=O)/C(C#N)=C/c1c(F)cccc1Cl,-2,-1,-2,1,1,-9
COc1ccc(OC)c(Nc2nc(=O)c3cccnc3s2)c1,.,56*,.,.,0,-59
Cc1ccc(-n2c(O)c(C=Nc3ccccc3-c3n[nH]c(=S)[nH]c3=O)c3ccccc3c2=O)cc1C,.,101*,.,.,-3,-94
O=C(NNC(=O)c1ccc(O)cc1O)c1ccc(Cl)cc1,-1,31,-4,-1,6,56*
O=C(O)CN=C1CC(c2ccccc2)CC(=O)/C1=C(/O)CCCN1C(=O)c2ccccc2C1=O (stereo unspecified),4,12,3,2,0,-24
Cc1cccn2c(=O)c3cc(C(N)=S)c(=N)n(CCCOC(C)C)c3nc12,35,42,-2,34*,0,-7
CN1CCN(S(=O)(=O)c2ccc(NC(=S)NC(=O)c3ccc(Cl)cc3)cc2)CC1,.,84*,.,.,-7,2
NCCCC[C@@H]1NC(=O)c2cc([N+](=O)[O-])cc(I)c2SC[C@@H](C(N)=O)NC(=O)[C@H](Cc2ccc(O)cc2)NC1=O,6,54*,4,5,-2,30
Cc1cc2nc3c(=O)[nH]c(=O)[nH]c3nc2c([N+](=O)[O-])c1N,.,71*,.,.,14,-46
O=C(Nc1nccs1)c1ccc(COc2ccc(Cl)cc2)o1,10,7,2,2,5,-1
COc1cc(NC(=O)c2cc3ccccc3cc2O)c(OC)cc1Cl,-8,61*,-3,-2,.,-32
